Potency and viability change, negative = toxic data for 25 compounds are collected here from PubChem BioAssay AID1347088 (National Center for Advancing Translational Sciences (NCATS), 2019).

Inconclusive results are not listed. Where a call stands in place of a potency, no number is given. A number with no mark means an inactive call. Active and inactive are the calls of the source. Calls come from the whole dose curve.

This assay is described as follows: qHTS for Inhibitors of the Functional Ribonucleoprotein Complex (vRNP) of Lymphocytic Choriomeningitis Arenaviruses (LCMV): Viability assay - Alamar blue signal for LCMV Confirmatory Screen. The settings on record: LCMV vRNP confirmatory screen cells; series mostly up to 53.9 µM. On the technique in general: qHTS replaces the single test concentration by a dilution series.
As to `N#CC(=C(\N)Sc1ccccc1N)/C(C#N)=C(/N)Sc1ccccc1N`, the Potency entry was “inactive”.
On the same count and under the same terms, the same measure for `Cc1ncc([N+](=O)[O-])n1CC(C)O` (stereo not given): “inactive”; for `C[C@]12CC[C@@H](O)C[C@H]1CC[C@@H]1[C@H]2CC[C@]2(C)C(=O)CC[C@@H]12`: “inactive”; for `C=C1CC[C@@H]2[C@](C)(CO)[C@H](O)CC[C@@]2(C)[C@@H]1/C=C/C1=CCOC1=O`: “inactive”.
Same read-out and setting: the same measure for `CCOC(=O)OCC/C(SC(=O)OCC)=C(\C)N(C=O)Cc1cnc(C)nc1N`: “inactive”.
Same read-out and setting: next, `Cc1ccc2c(c1)C1CN(C)CCC1N2` (stereo not given): “inactive”.
With `CCN(CC)C(=O)N[C@@H]1C=C2c3cccc4[nH]cc(c34)C[C@@H]2N(C)C1`, the Potency result is “inactive”.
On the same count and under the same terms, next, `CCC[C@H](N[C@@H](C)C(=O)N1[C@@H]2CCCC[C@H]2C[C@H]1C(=O)O)C(=O)OCC`: “inactive”.
Turning to `CCCCC[C@H](O)/C=C/C=C/C/C=C\CCCC(=O)O`, the viability change, negative = toxic is -17.3% [at 0.666 µM].
Turning to `CC(C)=CCC/C(C)=C/CC/C(C)=C/CC[C@]1(C)CCc2c(C)c(O)c(C)c(C)c2O1`, the viability change, negative = toxic was -1.54% [at 6 µM].
Turning to `CC[C@@]1([C@@H]2O[C@@H]([C@H]3O[C@@](O)(CO)[C@H](C)C[C@H]3C)C[C@H]2C)CC[C@H]([C@]2(C)CC[C@]3(C[C@H](O)[C@@H](C)[C@@H]([C@@H](C)[C@@H](OC)[C@H](C)C(=O)O)O3)O2)O1`, the Potency is 5.95 µM (active).
On the same count and under the same terms, next, `Clc1nccc2c1ccc1ccccc12`: “inactive”; `CCc1cncnc1N1CCN(Cc2nc3ccc(C(F)(F)F)cc3[nH]2)CC1`: 35.2 µM (active).
Still for that read-out and setting: next, `Cn1cc(-c2ccncc2)c(-c2ccc(OCc3ccc4ccccc4n3)cc2)n1`: 38.5 µM (active); `O=C(CCCN1CCN(c2ccc(F)cc2)CC1)NC1c2ccccc2CSc2ccccc21` (stereo not given): “inactive”; `FC(F)(F)c1ccc(C=Cc2nc(COc3ccc(CCCCn4ccnn4)cc3)co2)cc1`: “inactive”.
As for `COC(=O)c1nc(Cl)c(Cl)nc1N`, the Potency was 6.11 µM (active).
The same measure, in the same setting: next, `NC(=O)N/N=C/c1ccc([N+](=O)[O-])o1`: “inactive”; `CNCCCC1c2ccccc2C=Cc2ccccc21`: 27.3 µM (active); `CC(O)(P(=O)(O)O)P(=O)(O)O`: “inactive”.
On the same count and under the same terms, the same measure for `CCC(C)c1nccnc1OC` (stereo not given): “inactive”; for `CN1C(C(=O)Nc2ccccn2)=C(O)c2ccccc2S1(=O)=O`: “inactive”.
Still for that read-out and setting: next, `COc1cc2c(cc1OC)CC(=O)N(CCCN(C)C[C@H]1Cc3cc(OC)c(OC)cc31)CC2`: “inactive”; `O=C(Nc1ccccc1)Nc1ccc(-c2ccc(C(=O)[C@H]3CCC[C@H]3C(=O)O)cc2)cc1`: “inactive”.
On to `COc1ccc2c(c1OC)CN1CCc3cc4c(cc3C1C2)OCO4` (stereo not given), for which the Potency entry was “inactive”.
